Our source for the binding signal values is paper PMC7862700, “An all-to-all approach to the identification of sequence-specific readers for epigenetic DNA modifications on cytosine”.

Common to all, as to assay: DAPPL (digital affinity profiling via proximity ligation, sequencing); 10 mM Tris-HCl pH 7.5, 50 mM NaCl, 1 mM DTT, 4% glycerol, room temperature, 30 min; GST-TFs on glutathione beads, 16-mer random dsDNA library, 0.1% formaldehyde crosslink after washing; high values mean tight binding
For one experiment, the target named is T1, FEV (Homo sapiens, UniProt Q99581 1-238).
T1 sequence: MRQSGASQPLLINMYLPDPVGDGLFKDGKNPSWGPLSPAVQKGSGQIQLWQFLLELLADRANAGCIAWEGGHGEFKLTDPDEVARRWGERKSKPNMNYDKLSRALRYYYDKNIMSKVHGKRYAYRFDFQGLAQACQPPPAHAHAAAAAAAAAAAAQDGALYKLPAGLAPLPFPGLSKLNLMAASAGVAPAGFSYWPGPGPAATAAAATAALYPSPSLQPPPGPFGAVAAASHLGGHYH
Particulars: protein: recombinant; tags: N-terminal GST; dsDNA, one strand shown. In short, it runs like this: (§1)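 Binding signal is given per hexamer as its read frequency for a factor divided by its frequency in the tag-only sample. GST-fused human transcription factors were expressed in yeast, captured on glutathione beads, barcoded with DNA and pooled with that sample, then incubated with 200 nmole of a 16-mer random double-stranded DNA library in Tris/NaCl/DTT/glycerol buffer for 30 min at room temperature. The pools were then washed, crosslinked, proximity-ligated, amplified by PCR and sequenced on an Illumina NextSeq500.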

Another experiment deals with ETV5 (Homo sapiens, UniProt P41161 1-510). The note with it: protein: recombinant; tags: N-terminal GST; dsDNA, one strand shown. In short, it runs like this:
as §1

Another experiment has as its target HSF1 (Homo sapiens, UniProt Q00613 1-529). Particulars: protein: recombinant; tags: N-terminal GST; chain copies: 3; dsDNA, one strand shown. The procedure, abridged:
as §1

A further experiment has as its target T2, SPIC (Homo sapiens, UniProt Q8N5J4 1-248).
T2 sequence: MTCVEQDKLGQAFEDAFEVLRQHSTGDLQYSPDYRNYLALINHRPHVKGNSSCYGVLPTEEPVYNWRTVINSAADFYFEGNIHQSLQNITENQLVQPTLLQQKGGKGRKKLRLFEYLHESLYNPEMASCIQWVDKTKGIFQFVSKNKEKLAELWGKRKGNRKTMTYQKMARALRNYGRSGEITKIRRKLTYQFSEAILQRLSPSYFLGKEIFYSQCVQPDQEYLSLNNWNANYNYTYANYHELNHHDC
Particulars: protein: recombinant; tags: N-terminal GST; dsDNA, one strand shown. The procedure, abridged: as §1

Another experiment has as its target ELF4 (Homo sapiens, UniProt Q99607 1-663). The note with it: protein: recombinant; tags: N-terminal GST; dsDNA, one strand shown. The procedure, abridged: as §1
Another experiment concerns the target T3, ELK4 (Homo sapiens, UniProt P28324-2 1-405).
T3 sequence: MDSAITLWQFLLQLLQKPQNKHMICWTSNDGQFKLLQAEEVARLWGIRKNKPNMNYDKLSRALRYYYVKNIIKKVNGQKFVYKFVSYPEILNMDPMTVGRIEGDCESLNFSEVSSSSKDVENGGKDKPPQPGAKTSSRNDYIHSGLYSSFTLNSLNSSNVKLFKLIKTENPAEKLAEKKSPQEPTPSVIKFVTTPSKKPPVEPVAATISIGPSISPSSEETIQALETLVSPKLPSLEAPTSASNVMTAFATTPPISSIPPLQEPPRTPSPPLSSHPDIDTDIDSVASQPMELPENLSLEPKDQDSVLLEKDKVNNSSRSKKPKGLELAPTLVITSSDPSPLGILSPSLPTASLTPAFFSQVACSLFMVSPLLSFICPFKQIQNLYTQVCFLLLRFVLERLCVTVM
The note with it: protein: recombinant; tags: N-terminal GST; dsDNA, one strand shown. The procedure, abridged: as §1

In the next experiment the target is T4, ETV2 (Homo sapiens, UniProt O00321 1-342).
T4 sequence: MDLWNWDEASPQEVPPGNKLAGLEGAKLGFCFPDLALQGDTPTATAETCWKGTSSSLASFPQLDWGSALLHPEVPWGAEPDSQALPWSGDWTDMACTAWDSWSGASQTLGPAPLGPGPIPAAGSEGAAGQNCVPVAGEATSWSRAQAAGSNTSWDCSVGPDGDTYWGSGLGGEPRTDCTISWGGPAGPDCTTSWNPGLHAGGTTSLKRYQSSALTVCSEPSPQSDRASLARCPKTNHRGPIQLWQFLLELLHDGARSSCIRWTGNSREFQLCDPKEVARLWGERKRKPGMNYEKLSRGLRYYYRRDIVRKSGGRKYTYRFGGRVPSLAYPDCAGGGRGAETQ
The note with it: protein: recombinant; tags: N-terminal GST; dsDNA, one strand shown. In short, it runs like this:
as §1

A further experiment concerns the target T5, ELF3 (Homo sapiens, UniProt P78545 1-371).
T5 sequence: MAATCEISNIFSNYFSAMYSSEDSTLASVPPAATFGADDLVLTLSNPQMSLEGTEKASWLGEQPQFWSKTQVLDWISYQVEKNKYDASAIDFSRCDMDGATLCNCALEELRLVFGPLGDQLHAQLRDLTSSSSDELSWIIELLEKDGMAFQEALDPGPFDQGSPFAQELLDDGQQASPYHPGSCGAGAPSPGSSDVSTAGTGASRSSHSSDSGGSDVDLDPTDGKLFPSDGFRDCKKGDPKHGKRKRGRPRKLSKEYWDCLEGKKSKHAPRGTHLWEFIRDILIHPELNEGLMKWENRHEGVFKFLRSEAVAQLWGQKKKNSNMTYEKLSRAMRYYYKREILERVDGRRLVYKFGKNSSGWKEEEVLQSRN
The note with it: protein: recombinant; tags: N-terminal GST; dsDNA, one strand shown. The procedure, abridged: as §1

The target in a further experiment is CRX (Homo sapiens, UniProt O43186 1-299). Particulars: protein: recombinant; tags: N-terminal GST; dsDNA, one strand shown. The procedure, abridged: as §1
Chain of CRX (O43186 whole entry): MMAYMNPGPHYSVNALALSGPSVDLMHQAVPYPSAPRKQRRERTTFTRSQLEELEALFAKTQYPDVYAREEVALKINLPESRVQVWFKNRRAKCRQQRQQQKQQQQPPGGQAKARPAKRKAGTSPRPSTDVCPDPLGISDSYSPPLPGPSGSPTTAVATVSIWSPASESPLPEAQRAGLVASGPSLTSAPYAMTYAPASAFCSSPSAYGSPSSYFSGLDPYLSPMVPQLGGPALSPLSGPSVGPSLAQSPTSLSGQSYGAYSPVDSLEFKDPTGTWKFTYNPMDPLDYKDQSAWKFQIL
For the next experiment, the target named is ETV1 (Homo sapiens, UniProt P50549 1-477). Particulars: protein: recombinant; tags: N-terminal GST; dsDNA, one strand shown. In short, it runs like this: as §1
Chain of ETV1 (P50549 whole entry): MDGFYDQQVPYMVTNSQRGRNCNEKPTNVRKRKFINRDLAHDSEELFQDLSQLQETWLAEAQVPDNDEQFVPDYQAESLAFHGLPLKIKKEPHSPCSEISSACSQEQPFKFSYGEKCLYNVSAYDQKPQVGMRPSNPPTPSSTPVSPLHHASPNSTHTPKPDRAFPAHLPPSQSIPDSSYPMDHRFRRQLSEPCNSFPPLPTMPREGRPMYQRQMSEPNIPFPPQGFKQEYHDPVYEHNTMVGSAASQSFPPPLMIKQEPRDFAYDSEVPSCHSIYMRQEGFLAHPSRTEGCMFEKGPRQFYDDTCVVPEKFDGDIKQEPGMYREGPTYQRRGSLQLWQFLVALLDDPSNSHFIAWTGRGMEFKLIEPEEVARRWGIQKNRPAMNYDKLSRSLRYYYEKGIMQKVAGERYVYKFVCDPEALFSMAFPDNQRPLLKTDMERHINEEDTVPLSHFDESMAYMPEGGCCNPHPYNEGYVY
Another experiment concerns the target T6, ERF (Homo sapiens, UniProt P50548 1-548).
T6 sequence: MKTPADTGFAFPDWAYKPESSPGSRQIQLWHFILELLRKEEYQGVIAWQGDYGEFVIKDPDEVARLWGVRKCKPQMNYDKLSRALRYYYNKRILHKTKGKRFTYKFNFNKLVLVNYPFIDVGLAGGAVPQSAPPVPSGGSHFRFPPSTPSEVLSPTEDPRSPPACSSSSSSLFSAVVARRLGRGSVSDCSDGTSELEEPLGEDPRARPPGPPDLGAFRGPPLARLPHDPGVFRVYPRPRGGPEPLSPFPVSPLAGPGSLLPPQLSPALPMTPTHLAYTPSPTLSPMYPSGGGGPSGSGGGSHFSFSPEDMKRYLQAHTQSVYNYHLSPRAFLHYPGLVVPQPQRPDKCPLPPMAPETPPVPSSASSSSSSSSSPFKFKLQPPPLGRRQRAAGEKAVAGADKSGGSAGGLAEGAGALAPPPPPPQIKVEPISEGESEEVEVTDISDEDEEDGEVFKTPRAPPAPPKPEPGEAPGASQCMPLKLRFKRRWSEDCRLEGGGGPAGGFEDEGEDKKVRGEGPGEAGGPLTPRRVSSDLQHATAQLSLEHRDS
Particulars: protein: recombinant; tags: N-terminal GST; dsDNA, one strand shown. In short, it runs like this: as §1

A further experiment concerns the target T7, ETV3L (Homo sapiens, UniProt Q6ZN32 1-361).
T7 sequence: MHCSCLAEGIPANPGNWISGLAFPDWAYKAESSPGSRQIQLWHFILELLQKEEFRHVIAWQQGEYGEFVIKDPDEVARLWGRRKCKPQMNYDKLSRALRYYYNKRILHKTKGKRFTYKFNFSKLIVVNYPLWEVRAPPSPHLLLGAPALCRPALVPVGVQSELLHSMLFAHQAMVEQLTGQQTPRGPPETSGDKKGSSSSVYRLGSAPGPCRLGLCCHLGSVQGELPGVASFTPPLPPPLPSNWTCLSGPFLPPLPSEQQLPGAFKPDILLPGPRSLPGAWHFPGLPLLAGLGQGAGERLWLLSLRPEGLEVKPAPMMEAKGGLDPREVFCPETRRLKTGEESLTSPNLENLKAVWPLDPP
Particulars: protein: recombinant; tags: N-terminal GST; dsDNA, one strand shown. The procedure, abridged: as §1

Another experiment concerns the target T8, ETS2 (Homo sapiens, UniProt P15036 1-469).
T8 sequence: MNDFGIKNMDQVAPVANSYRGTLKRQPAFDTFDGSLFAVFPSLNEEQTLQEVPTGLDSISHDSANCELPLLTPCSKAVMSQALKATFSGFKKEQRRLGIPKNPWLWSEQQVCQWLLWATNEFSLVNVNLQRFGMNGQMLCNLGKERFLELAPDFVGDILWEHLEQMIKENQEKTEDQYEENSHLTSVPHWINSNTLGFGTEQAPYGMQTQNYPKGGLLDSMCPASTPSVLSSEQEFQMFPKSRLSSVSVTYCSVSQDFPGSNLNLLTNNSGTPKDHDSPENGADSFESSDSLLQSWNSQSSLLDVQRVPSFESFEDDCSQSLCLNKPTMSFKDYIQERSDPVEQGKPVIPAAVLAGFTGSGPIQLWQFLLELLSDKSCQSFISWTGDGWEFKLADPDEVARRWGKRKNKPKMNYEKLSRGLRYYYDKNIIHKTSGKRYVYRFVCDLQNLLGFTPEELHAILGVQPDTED
The note with it: protein: recombinant; tags: N-terminal GST; dsDNA, one strand shown. The procedure, abridged: as §1

Another experiment has as its target T9, SPDEF (Homo sapiens, UniProt O95238 1-335).
T9 sequence: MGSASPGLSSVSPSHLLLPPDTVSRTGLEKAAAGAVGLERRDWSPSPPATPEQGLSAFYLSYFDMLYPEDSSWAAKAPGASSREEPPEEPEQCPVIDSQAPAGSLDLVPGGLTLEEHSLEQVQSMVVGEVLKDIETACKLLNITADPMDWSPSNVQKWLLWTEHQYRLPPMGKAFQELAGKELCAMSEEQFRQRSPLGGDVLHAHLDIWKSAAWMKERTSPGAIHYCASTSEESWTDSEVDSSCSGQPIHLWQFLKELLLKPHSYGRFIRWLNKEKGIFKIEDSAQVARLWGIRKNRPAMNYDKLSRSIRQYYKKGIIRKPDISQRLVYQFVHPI
Particulars: protein: recombinant; tags: N-terminal GST; dsDNA, one strand shown. The procedure, abridged:
as §1

A further experiment deals with T10, ETV7 (Homo sapiens, UniProt Q9Y603 1-341).
T10 sequence: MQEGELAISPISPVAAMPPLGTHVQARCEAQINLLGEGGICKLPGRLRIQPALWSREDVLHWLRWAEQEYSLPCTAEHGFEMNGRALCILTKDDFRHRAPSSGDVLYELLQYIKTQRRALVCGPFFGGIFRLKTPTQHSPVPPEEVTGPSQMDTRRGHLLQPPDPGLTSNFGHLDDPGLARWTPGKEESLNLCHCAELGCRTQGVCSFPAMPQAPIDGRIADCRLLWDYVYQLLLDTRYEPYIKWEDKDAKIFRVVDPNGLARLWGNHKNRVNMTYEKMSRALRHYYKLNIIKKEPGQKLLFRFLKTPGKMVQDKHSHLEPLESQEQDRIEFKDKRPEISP
Particulars: protein: recombinant; tags: N-terminal GST; dsDNA, one strand shown. In short, it runs like this:
as §1

The next experiment deals with T11, ELF5 (Homo sapiens, UniProt Q9UKW6-2 1-255).
T11 sequence: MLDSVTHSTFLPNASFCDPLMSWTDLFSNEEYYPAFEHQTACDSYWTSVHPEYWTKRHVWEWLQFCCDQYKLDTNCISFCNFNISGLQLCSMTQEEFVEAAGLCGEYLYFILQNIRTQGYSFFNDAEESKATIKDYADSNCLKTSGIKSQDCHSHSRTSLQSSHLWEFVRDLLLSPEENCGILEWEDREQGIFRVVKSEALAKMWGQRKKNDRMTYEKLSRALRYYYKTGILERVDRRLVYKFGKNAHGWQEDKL
The note with it: protein: recombinant; tags: N-terminal GST; dsDNA, one strand shown. In short, it runs like this: as §1

A further experiment deals with T12, ETV3 (Homo sapiens, UniProt P41162-2 1-143).
T12 sequence: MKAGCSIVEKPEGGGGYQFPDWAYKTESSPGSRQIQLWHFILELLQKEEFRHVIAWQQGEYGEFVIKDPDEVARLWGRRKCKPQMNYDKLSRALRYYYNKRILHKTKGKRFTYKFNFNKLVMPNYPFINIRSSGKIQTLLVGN
Particulars: protein: recombinant; tags: N-terminal GST; dsDNA, one strand shown. In short, it runs like this:
as §1

The target in the next experiment is ETV6 (Homo sapiens, UniProt P41212 1-452). The note with it: protein: recombinant; tags: N-terminal GST; dsDNA, one strand shown. In short, it runs like this:
as §1

Chain of ELF4 (Q99607 whole entry): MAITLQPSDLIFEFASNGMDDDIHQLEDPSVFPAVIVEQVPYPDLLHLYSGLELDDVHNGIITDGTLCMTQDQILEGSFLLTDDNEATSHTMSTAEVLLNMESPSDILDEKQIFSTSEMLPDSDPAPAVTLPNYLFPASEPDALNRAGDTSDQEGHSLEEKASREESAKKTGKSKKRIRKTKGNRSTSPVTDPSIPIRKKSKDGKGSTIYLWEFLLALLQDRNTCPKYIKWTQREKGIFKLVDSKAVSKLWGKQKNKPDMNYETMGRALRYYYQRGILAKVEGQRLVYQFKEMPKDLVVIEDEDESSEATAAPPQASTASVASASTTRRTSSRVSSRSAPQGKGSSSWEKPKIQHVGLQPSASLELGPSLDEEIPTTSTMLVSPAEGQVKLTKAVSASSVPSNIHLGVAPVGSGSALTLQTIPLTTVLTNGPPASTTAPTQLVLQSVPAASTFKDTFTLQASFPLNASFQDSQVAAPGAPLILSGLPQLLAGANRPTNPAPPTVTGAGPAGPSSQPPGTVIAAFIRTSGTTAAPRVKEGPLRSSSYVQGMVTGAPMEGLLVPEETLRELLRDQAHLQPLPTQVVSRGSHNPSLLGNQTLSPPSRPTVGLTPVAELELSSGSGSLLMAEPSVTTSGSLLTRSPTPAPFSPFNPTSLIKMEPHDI
Chain of ETV6 (P41212 whole entry): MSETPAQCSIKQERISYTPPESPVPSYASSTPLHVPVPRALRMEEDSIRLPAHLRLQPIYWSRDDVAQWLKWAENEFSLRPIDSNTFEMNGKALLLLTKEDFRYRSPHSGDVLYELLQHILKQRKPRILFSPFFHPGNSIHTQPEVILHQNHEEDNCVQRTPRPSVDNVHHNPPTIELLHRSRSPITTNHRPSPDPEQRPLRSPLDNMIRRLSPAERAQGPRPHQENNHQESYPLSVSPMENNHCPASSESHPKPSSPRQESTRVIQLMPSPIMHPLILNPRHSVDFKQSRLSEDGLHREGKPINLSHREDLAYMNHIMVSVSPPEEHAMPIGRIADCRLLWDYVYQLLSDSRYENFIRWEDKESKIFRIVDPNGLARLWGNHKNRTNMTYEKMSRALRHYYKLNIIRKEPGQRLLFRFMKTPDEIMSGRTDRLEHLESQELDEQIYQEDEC
Chain of HSF1 (Q00613 whole entry): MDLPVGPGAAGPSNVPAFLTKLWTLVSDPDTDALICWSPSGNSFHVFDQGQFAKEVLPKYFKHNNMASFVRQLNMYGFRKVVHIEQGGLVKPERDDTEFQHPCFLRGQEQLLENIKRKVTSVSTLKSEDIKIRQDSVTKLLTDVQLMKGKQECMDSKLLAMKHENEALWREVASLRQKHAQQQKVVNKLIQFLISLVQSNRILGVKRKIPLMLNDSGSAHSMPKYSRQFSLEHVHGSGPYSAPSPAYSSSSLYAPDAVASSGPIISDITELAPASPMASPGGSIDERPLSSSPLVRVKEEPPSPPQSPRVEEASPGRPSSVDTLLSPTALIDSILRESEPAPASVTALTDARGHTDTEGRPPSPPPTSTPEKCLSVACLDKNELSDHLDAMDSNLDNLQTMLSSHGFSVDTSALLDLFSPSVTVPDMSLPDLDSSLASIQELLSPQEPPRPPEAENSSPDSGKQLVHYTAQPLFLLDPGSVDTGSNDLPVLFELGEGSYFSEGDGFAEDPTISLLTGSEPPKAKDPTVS
Chain of ETV5 (P41161 whole entry): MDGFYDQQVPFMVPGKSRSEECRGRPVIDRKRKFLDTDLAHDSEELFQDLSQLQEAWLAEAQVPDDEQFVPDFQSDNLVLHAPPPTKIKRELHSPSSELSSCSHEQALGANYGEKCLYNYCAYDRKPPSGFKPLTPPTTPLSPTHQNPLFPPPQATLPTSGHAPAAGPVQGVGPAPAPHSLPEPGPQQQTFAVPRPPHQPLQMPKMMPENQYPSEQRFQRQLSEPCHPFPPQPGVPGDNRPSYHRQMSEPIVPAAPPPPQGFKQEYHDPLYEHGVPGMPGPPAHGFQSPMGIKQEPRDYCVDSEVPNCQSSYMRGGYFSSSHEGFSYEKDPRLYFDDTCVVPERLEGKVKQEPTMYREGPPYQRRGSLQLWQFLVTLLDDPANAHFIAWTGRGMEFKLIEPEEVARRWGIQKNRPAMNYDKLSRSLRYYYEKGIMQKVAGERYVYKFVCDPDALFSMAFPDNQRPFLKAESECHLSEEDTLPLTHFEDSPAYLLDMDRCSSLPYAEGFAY

Consider TCCCAC, for which the binding signal is 1.38 fold enrichment (6-mer frequency, TF over GST control) with FEV; 1.37 fold enrichment (6-mer frequency, TF over GST control) with ETV5; 1.17 fold enrichment (6-mer frequency, TF over GST control) in the experiment with HSF1; 1.17 fold enrichment (6-mer frequency, TF over GST control) with SPIC; 1.34 fold enrichment (6-mer frequency, TF over GST control) with ELF4; 1.34 fold enrichment (6-mer frequency, TF over GST control) with ELK4. In addition, the binding signal in the experiment with ETV2 is 1.12 fold enrichment (6-mer frequency, TF over GST control); with ELF3, 1.46 fold enrichment (6-mer frequency, TF over GST control); in the experiment with CRX, 1.34 fold enrichment (6-mer frequency, TF over GST control); in the experiment with ETV1 it was 1.34 fold enrichment (6-mer frequency, TF over GST control); with ERF, 1.5 fold enrichment (6-mer frequency, TF over GST control); in the experiment with ETV3L, 1.31 fold enrichment (6-mer frequency, TF over GST control). Also, the binding signal is 1.23 fold enrichment (6-mer frequency, TF over GST control) with ETS2; 1.33 fold enrichment (6-mer frequency, TF over GST control) in the experiment with SPDEF; 1.41 fold enrichment (6-mer frequency, TF over GST control) with ETV7; 1.47 fold enrichment (6-mer frequency, TF over GST control) with ELF5; 1.24 fold enrichment (6-mer frequency, TF over GST control) with ETV3; 1.4 fold enrichment (6-mer frequency, TF over GST control) with ETV6.
